For one sequence, binding signal results are on record in article PMC7862700, “An all-to-all approach to the identification of sequence-specific readers for epigenetic DNA modifications on cytosine”.

Holding throughout (assay): DAPPL (digital affinity profiling via proximity ligation, sequencing); 10 mM Tris-HCl pH 7.5, 50 mM NaCl, 1 mM DTT, 4% glycerol, room temperature, 30 min; GST-TFs on glutathione beads, 16-mer random dsDNA library, 0.1% formaldehyde crosslink after washing; high values mean tight binding
Settings in all cases: protein: recombinant; tags: N-terminal GST; dsDNA, one strand shown

For assay [1], the target named is T1, ELK1 (Homo sapiens, UniProt P19419 1-428).
T1 sequence: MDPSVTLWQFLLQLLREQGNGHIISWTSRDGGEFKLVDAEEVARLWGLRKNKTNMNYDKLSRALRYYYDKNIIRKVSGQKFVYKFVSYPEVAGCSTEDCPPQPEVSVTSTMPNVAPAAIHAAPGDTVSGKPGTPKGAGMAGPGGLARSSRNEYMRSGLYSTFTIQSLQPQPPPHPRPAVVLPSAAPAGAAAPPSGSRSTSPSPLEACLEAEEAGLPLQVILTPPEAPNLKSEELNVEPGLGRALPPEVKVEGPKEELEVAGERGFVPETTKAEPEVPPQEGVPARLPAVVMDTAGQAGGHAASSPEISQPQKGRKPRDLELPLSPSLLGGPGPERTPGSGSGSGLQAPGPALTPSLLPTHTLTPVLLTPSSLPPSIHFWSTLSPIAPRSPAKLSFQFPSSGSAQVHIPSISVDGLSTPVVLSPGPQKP
The procedure, abridged: (§1)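 Pools were built from human transcription factors expressed in yeast as GST fusions, captured on glutathione beads and DNA-barcoded, along with a tag-only sample. Incubation with 200 nmole of a 16-mer random double-stranded DNA library lasted 30 min at room temperature in Tris/NaCl/DTT/glycerol buffer, and was followed by washing, 0.1% formaldehyde crosslinking, proximity ligation, PCR amplification and Illumina NextSeq500 sequencing. Binding signal is the quotient of each hexamer's read frequency for a factor and its frequency for the tag-only sample.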

The target of assay [2] is T2, GABPA (Homo sapiens, UniProt Q06546 1-454).
T2 sequence: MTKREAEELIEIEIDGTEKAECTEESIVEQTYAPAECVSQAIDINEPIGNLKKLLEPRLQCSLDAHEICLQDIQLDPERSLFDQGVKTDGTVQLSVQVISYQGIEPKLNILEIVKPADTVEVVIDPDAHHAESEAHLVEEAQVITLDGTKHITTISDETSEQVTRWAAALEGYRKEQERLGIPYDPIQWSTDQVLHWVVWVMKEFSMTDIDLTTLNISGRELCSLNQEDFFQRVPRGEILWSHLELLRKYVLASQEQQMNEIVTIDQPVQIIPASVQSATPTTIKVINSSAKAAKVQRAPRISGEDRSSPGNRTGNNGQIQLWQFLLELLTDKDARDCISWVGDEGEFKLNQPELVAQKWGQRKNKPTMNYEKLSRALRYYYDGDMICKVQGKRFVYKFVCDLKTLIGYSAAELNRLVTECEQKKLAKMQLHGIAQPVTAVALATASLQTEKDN
The procedure, abridged: as §1

The target in assay [3] is T3, ERG (Homo sapiens, UniProt P11308 1-479).
T3 sequence: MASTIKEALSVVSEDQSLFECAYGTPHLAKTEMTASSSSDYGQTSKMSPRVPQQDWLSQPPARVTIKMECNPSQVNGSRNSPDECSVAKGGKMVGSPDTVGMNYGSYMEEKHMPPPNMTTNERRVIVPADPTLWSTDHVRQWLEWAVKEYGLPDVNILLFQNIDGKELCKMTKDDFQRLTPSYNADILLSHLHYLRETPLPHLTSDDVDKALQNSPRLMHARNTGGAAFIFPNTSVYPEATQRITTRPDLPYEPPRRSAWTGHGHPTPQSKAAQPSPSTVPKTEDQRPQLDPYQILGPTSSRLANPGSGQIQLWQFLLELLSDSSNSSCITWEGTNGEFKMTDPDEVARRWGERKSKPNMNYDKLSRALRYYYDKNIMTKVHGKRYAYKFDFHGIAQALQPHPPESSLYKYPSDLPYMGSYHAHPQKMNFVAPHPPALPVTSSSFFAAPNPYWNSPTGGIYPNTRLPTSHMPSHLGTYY
The procedure, abridged: as §1

Assay [4] deals with ELF1 (Homo sapiens, UniProt P32519 1-619). The procedure, abridged: as §1
The target in assay [5] is T4, EHF (Homo sapiens, UniProt Q9NZC4 1-300).
T4 sequence: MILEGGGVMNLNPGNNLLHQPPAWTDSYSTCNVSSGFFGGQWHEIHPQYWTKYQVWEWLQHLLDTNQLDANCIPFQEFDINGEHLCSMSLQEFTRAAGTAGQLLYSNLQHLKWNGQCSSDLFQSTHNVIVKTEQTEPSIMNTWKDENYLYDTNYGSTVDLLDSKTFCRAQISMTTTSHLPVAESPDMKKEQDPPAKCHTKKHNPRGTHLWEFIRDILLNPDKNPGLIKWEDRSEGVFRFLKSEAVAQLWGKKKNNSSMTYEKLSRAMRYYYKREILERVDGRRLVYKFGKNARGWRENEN
The essentials: as §1

Assay [6] concerns the target SPI1 (Homo sapiens, UniProt P17947 1-270). The procedure, abridged: as §1
For assay [7], the target named is SPIB (Homo sapiens, UniProt Q01892 1-262). The procedure, abridged:
as §1

Assay [8] concerns the target T5, FEV (Homo sapiens, UniProt Q99581 1-238).
T5 sequence: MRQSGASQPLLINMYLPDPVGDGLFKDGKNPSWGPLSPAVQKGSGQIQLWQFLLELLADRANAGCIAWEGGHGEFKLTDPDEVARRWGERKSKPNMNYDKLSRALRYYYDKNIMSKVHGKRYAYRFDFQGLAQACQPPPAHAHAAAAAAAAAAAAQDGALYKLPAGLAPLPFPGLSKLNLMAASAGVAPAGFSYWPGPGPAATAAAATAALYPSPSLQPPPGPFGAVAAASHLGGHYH
The essentials: as §1

The target of assay [9] is ETV5 (Homo sapiens, UniProt P41161 1-510). The essentials: as §1
Assay [10] addresses ELF4 (Homo sapiens, UniProt Q99607 1-663). The procedure, abridged:
as §1

Sequence of ETV5 (P41161 whole entry): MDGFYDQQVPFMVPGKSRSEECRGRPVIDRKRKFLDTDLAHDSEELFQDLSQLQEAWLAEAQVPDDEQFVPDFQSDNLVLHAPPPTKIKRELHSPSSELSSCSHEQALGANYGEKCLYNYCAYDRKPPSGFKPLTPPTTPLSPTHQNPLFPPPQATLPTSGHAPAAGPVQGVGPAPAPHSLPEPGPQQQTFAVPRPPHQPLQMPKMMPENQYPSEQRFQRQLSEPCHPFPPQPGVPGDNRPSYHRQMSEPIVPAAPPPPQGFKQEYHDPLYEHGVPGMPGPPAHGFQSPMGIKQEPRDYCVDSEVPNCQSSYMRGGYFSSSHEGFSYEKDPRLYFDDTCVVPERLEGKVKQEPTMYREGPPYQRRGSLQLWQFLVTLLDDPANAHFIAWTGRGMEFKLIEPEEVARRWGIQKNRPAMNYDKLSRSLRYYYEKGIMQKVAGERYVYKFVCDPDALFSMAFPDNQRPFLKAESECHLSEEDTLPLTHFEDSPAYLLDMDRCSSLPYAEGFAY
Sequence of ELF1 (P32519 whole entry): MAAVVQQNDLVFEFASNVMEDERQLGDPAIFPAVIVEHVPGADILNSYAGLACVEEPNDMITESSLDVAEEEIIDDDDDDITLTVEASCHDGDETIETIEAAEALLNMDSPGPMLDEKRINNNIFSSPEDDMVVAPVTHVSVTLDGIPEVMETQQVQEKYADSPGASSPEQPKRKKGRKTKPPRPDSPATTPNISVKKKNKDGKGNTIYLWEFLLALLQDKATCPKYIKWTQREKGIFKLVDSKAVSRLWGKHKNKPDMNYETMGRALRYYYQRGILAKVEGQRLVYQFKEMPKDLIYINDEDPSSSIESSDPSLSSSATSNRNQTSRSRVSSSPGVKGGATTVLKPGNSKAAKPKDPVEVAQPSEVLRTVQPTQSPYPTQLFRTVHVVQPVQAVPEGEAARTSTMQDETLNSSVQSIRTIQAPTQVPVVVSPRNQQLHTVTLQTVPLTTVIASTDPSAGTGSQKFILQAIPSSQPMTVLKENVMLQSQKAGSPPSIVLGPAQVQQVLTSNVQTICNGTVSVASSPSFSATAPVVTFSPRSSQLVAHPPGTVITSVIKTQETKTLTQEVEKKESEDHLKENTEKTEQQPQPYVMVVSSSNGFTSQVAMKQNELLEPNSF
Sequence of SPIB (Q01892 whole entry): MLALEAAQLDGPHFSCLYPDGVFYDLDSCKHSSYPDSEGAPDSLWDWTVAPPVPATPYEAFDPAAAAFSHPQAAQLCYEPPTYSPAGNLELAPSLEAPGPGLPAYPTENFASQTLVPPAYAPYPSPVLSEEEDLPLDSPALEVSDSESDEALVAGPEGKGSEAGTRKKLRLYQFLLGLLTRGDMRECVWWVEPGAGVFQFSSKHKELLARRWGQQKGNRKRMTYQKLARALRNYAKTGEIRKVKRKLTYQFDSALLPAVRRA
Sequence of ELF4 (Q99607 whole entry): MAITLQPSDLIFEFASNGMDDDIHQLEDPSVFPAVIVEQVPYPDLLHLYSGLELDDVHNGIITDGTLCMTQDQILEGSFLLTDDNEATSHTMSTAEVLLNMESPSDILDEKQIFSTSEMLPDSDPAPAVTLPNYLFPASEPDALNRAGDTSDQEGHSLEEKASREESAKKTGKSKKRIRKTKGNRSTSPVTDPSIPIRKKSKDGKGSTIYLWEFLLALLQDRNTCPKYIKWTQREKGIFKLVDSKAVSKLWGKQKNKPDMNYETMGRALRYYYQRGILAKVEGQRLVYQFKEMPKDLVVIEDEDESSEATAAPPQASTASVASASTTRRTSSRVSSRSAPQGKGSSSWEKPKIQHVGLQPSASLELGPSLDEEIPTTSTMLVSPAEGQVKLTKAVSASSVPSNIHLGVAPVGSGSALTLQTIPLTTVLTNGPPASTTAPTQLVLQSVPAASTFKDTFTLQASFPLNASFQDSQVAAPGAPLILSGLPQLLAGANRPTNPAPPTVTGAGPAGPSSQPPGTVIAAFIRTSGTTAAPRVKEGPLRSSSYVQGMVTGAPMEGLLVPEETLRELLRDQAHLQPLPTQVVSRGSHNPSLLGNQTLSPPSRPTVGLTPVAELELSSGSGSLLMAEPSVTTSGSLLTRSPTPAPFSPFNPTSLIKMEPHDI

In the case of AAGATC, the binding signal in [1] is 1.07 fold enrichment (6-mer frequency, TF over GST control); in assay [2], 1.08 fold enrichment (6-mer frequency, TF over GST control); in assay [3], 1.07 fold enrichment (6-mer frequency, TF over GST control); in assay [4] it was 1.05 fold enrichment (6-mer frequency, TF over GST control); in [5] it was 1.04 fold enrichment (6-mer frequency, TF over GST control); in [6] it was 1.04 fold enrichment (6-mer frequency, TF over GST control). The binding signal in assay [7] is 1.13 fold enrichment (6-mer frequency, TF over GST control); in assay [8] it was 1.03 fold enrichment (6-mer frequency, TF over GST control); in assay [9], 1.03 fold enrichment (6-mer frequency, TF over GST control); in assay [10], 1.03 fold enrichment (6-mer frequency, TF over GST control).
